Measured values as given in the antibiotic and cytotoxicity screens of Wong et al. (2023).
Among all 39,000 compounds or so, about 1,500 (3.8%) were called active. The sample as a whole holds a higher share of actives than the screen did.

System: HSkMC (human skeletal muscle cells)
Experiment: cytotoxicity call (relative viability < 0.9)
Conditions: 10 µM

| Compound | cytotoxicity call |
| --- | --- |
| CC1(C)[C@@H](C=C(Br)Br)[C@@H]1C(=O)O[C@@H](C#N)c1cccc(Oc2ccccc2)c1 | inactive |
| NC1(c2ccc(Cl)cc2)CC1 | inactive |
| CC(=O)OC1CCC2(C)C(=CCC3C4CCC(=O)C4(C)CCC32)C1 (configuration not stated) | inactive |
| COc1cc2c3cc1Oc1c(OC)c(OC)cc4c1C(Cc1cccc(c1)Oc1ccc(c(O)c1)CC3N(C)CC2)N(C)CC4.Cl.Cl (configuration not stated) | inactive |
| CC(=O)OC1CC2(C)C(c3ccoc3)CC3OC32C2(C)C(=O)C(O)=C3C(C)(C)C(=O)C=CC3(C)C12 (configuration not stated) | active |
| CCCCOC(=O)c1ccccc1C(=O)OCCCC | inactive |
| COc1ccn(C)c(=O)c1C#N | inactive |
| Br.CC(Cc1ccc(O)cc1)NCC(O)c1cc(O)cc(O)c1 (configuration not stated) | inactive |
| CCN1C[C@]2(OC(=O)c3ccccc3NC(C)=O)CC[C@H](OC)[C@@]34[C@@H]2C[C@@H]([C@@H]13)[C@@]1(O)C[C@H](OC)[C@H]2C[C@@H]4[C@]1(O)[C@H]2OC | inactive |
| Cc1ccc(N2CCO[C@@H]3CNCC[C@H]3C2)nn1 | inactive |
| O=c1cccc2n1C[C@H]1CNC[C@H]2C1 | inactive |
| O=C1C[C@@H](c2ccncc2)C2(CCNCC2)N1 | inactive |
| NC[C@@H](O)c1ccccc1 | inactive |
| COc1cc2c(cc1OC)C1C(=O)c3ccc4c(c3OC1CO2)CC(C(C)C)O4 (configuration not stated) | inactive |
| C[C@H]1[C@H](O)[C@@H](C)/C=C\C=C/CC\C=C/C=C\C=C/C=C\[C@@H](O[C@@H]2O[C@H](C)[C@@H](O)[C@H](N)[C@@H]2O)C[C@H]2O[C@@](O)(C[C@@H](O)[C@@H]2C(=O)O)C[C@@H](O)[C@@H](O)CC[C@@H](O)C[C@@H](O)C[C@@H](O)CC(=O)O[C@H]1C | inactive |
| N=C(N)N/N=C/c1ccc2c(c1)OCO2 | inactive |
| Nc1c[n+](CCc2ccccc2)no1 | inactive |
| NCCc1nccs1 | inactive |
| Nc1ccc2c(c1)Cc1ccccc1-2 | inactive |
| COC(N)=O | inactive |
| C=C1[C@@H](C)[C@H]2[C@H](Cc3ccccc3)NC(=O)[C@]23[C@H](OC(C)=O)/C=C/[C@](C)(O)C(=O)[C@@H](C)C/C=C/[C@H]3[C@@H]1O | active |
| CCOCC(=O)N[C@H]1CCSC1=O | inactive |
| CC(=O)Nc1ccc(Cl)cc1C | inactive |

| Compound | cytotoxicity call |
| --- | --- |
| N[C@H]1C[C@H]1c1ccccc1 | inactive |
| CC[C@@H]1/C=C/C=C/C[C@H](C)[C@@H](O)[C@](C)(O)C(=O)[C@H](C)[C@@H](O)[C@H](C)C(=O)[C@H](C)[C@@H](O)[C@H](C)/C=C/C(=O)O[C@H]2[C@@H](C)[C@@H](CC1)O[C@@]1(CC[C@@H](C)[C@@H](C[C@H](C)O)O1)[C@@H]2C | inactive |
| CN1CCOCC12CCN(c1ncccn1)CC2 | inactive |
| CC(C)CC(CN)CC(=O)O (configuration not stated) | inactive |
| O=C(NC(O)C(Cl)(Cl)Cl)NC(O)C(Cl)(Cl)Cl (configuration not stated) | inactive |
| C[C@]12CC/C(=N\OCCN)C[C@@H]1C(=O)C[C@@H]1[C@@H]2CC[C@]2(C)C(=O)CC[C@@H]12 | active |
| COCCCNC(=O)[C@@]1(Cc2ccccc2CN=[N+]=[N-])N=C(c2ccc(OCCCO)cc2)O[C@H]1c1ccccc1CN=[N+]=[N-] | inactive |
| Oc1ccccc1-c1ccccc1O | inactive |
| COc1ccc(OC(=O)N(C)C[C@H]2OCc3ccccc3-c3c(n(C)c4ccccc34)C(=O)N([C@@H](C)CO)C[C@H]2C)cc1 | inactive |
| Cc1ncc(CNC(=O)N(CCCl)[NH2+][O-])c(N)n1 | inactive |
| O=C1C=C2C(=CCO[C@@H]2O)O1 | inactive |
| CNC(=O)Oc1ccc2c(c1)C1(C)CCN(C)C1N2C.O=C(O)c1ccccc1O (configuration not stated) | inactive |
| C[C@H]1C[C@H]2CNCC[C@@H]2O1 | inactive |
| C=C(CCCCCCCCCCCCCCCC)OOC[C@@H](COP(=O)(ON)O[C@@H]1[C@H](O)[C@H](O)[C@@H](OP(=O)(O)ON)[C@H](OP(=O)(O)ON)[C@H]1O)OOC(=C)CC/C=C/C/C=C/C/C=C/C/C=C/CCCCC (some centres not stated) | inactive |
| NCCN1CCN(c2ccc(F)cc2)CC1 | inactive |
| Cc1cc(C2=NO[C@](c3cc(Cl)cc(Cl)c3)(C(F)(F)F)C2)ccc1C(=O)NCC(=O)NCC(F)(F)F | active |
| CC[C@H]1/C=C/C=C/C[C@@H](C)[C@H](O)[C@@](C)(O)C(=O)[C@@H](C)[C@H](O)[C@@H](C)C(=O)[C@@H](C)[C@H](O)[C@@H](C)/C=C/C(=O)O[C@@H]2[C@H](C)[C@H](CC1)O[C@]1(CC[C@H](C)[C@H](C[C@@H](C)O)O1)[C@H]2C | active |
| COCC12CN(C=O)C3C4C(OC)C1C3(C(OC)CC2O)C1CC2(O)C(OC)C(O)C4(OC(C)=O)C1C2OC(=O)c1ccccc1 (configuration not stated) | inactive |
| CC(C)CC1C(=O)N2CCCC2C2(O)OC(NC(=O)C3C=C4c5cccc6[nH]c(Br)c(c56)CC4N(C)C3)(C(C)C)C(=O)N12.CS(=O)(=O)O (configuration not stated) | inactive |
| CI.O=C(COc1ccc(Cl)cc1Cl)OC[C@H]1CCCN2CCCC[C@@H]12 | inactive |
| CNC(=O)Oc1ccc2c(c1)C1(C)CCN(C)C1N2C.O=S(=O)(O)O (configuration not stated) | inactive |
| COC1C(O)C(C)OC(OC2CCC3(C)C4CCC5(C)C(C6=CC(=O)OC6)CCC5(O)C4CCC3(O)C2)C1O (configuration not stated) | inactive |
| C[C@H]1O[C@H](n2cnc3c(N)ncnc32)C[C@@H]1O | inactive |

| Compound | cytotoxicity call |
| --- | --- |
| NC(=O)c1ccc(N)nc1 | inactive |
| O.O.O.O=C([O-])C1[O][Sb]2[O]C(=O)C([O]2)C(C(=O)[O-])[O][Sb]2[O]C(=O)C1[O]2.[K+].[K+] (configuration not stated) | inactive |
| Cc1ccc(OC(=O)N(C)C[C@@H]2OCc3ccccc3-c3c(n(C)c4ccccc34)C(=O)N([C@H](C)CO)C[C@H]2C)cc1 | inactive |
| C=C(C)[C@@H]1CCC(C)=C[C@H]1c1c(OC)cc(C)cc1OC | inactive |
| COc1ccc(C(CN(C)C)C2(O)CCCCC2)cc1.Cl (configuration not stated) | inactive |
| CCCCC(=O)N1CC[C@H]2CNC[C@H]21 | inactive |
| CCCCCCCCCC(=O)O[C@@H]1[C@@H](C)[C@]2(O)[C@@H](C=C(CO)C[C@]3(O)C(=O)C(C)=C[C@@H]23)[C@@H]2C(C)(C)[C@@]12OC(=O)CCCCCCCCC | active |
| CCC1(O)C(=O)OCc2c1cc1n(c2=O)Cc2cc3ccccc3nc2-1 (configuration not stated) | inactive |
| Clc1ccc(C(c2ccc(Cl)cc2)C(Cl)(Cl)Cl)cc1 | inactive |
| CO[C@H]1C[C@H](O[C@H]2CC[C@]3(C=O)[C@H]4CC[C@]5(C)[C@@H](C6=CC(=O)OC6)CC[C@]5(O)[C@@H]4CC[C@]3(O)C2)O[C@H](C)[C@H]1O | active |
| CC1=C(O)C(=O)C=C2C1=CC=C1C2(C)CCC2(C)C3CC(C)(C(=O)O)CCC3(C)CCC12C (configuration not stated) | active |
| CNC(=O)Oc1cccc2ccccc12 | inactive |
| CC12CCC3C(CCC4CC(O)CCC43C)C1CCC2=O (configuration not stated) | inactive |
| COC(=O)[C@@H](N)CCCNC(N)=N[N+](=O)[O-] | inactive |
| COC1=CC(=O)OC(C=Cc2ccccc2)C1 (configuration not stated) | inactive |
| CO[C@H]1[C@@H](O)[C@@H](C)O[C@H](O[C@H]2CC[C@@]3(C)[C@H]4CC[C@@]5(C)[C@@H](C6=CC(=O)OC6)CC[C@]5(O)[C@@H]4CC[C@]3(O)C2)[C@@H]1O | inactive |
| CCOC(=O)c1c(CN2CCN(c3ccccc3)CC2)n(Cc2ccccc2)c2cc(Br)c(O)cc12 | active |
| C=CCC1(O)CCC2C3CCC4=CC(=O)CCC4=C3C=CC21C (configuration not stated) | inactive |
| N#CC[N+]12CCN(CC1)CC2 | inactive |
| Cc1cc(O)c2c(=O)c3c(O)cc(O)c4c5c(O)cc(O)c6c(=O)c7c(O)cc(C)c8c1c2c(c34)c(c78)c65 | active |
| COC(=O)C[C@@H]1CC[C@H]2NC[C@@H](O)COC[C@@H]2O1 | inactive |
| COc1ccc(OC(=O)N(C)C[C@@H]2OCc3ccccc3-c3c(n(C)c4ccccc34)C(=O)N([C@H](C)CO)C[C@@H]2C)cc1 | inactive |
| CC(C)(C#N)O[C@@H]1O[C@H](CO)[C@@H](O)[C@H](O)[C@H]1O | inactive |

| Compound | cytotoxicity call |
| --- | --- |
| O=C1N[C@@H]2C(=C[C@H](O)[C@@H](O)[C@H]2O)c2cc3c(c(O)c21)OCO3 | active |
| CCCC(C)C1(CC)C(=O)N=C([S-])NC1=O.[Na+] (configuration not stated) | inactive |
| C#CC1(O)CCC2C3CCC4=CC(=O)CCC4(C)C3CCC21C (configuration not stated) | inactive |
| CNCc1cccnc1 | inactive |
| COCC(=O)N1C[C@@H]2c3ccccc3CN[C@@H]2C1 | inactive |
| CCCCCCCCCCCCCCCC[n+]1ccccc1.[Cl-] | active |
| CCC(COC(=O)c1cc(OC)c(OC)c(OC)c1)(c1ccccc1)N(C)C.O=C(O)C=CC(=O)O (configuration not stated) | inactive |
| Nc1ccc(-c2ccc(N)cc2)cc1 | inactive |
| COc1cc2c(cc1OC)C1C(=O)c3ccc4oc(C(C)C)cc4c3OC1CO2 (configuration not stated) | inactive |
| CC(=O)O[C@H]1C[C@@H](OC(C)=O)C(C)(C)[C@@H]2C[C@@H](OC(C)=O)[C@]3(C)[C@H](CC[C@@]4(C)[C@H](c5ccoc5)C[C@H]5O[C@@]534)[C@@]12C | inactive |
| CCn1cnc2c(Nc3cccc(Cl)c3)nc(N[C@@H]3CCCC[C@@H]3N)nc21 | active |
| COc1ccc(CCN)cc1O | inactive |
| Cc1cc([C@@H](C#N)c2ccc(Cl)cc2)c(Cl)cc1NC(=O)c1cc(I)cc(I)c1O | active |
| O/N=C1\CN2CCC1CC2 | inactive |
| COC1C(O)C(C)OC(OC2CCC3(C=O)C(CCC4C3CCC3(C)C(C5=CC(=O)OC5)CCC43O)C2)C1O (configuration not stated) | active |
| CC(=O)OC1CC2C(C)(C)C(=O)C=CC2(C)C2CCC3(C)C(=CC(=O)OC3c3ccoc3)C12C (configuration not stated) | inactive |
| CC(=O)OC1CCC2(C)C(CCC3C2CCC2(C)C(C4=CC(=O)OC4)C(OC(C)=O)CC32O)C1 (configuration not stated) | active |
| CC1=C[C@H]2[C@]3(O)[C@H](C=C(CO)C[C@]2(O)C1=O)[C@H]1C(C)(C)[C@@]1(O)[C@H](O)[C@@H]3C | inactive |
| CC(=O)OC(C)(C)/C=C/C(=O)C(C)(O)[C@H]1[C@H](O)C[C@@]2(C)[C@H]3CC=C4[C@@H](C[C@H](O)C(=O)C4(C)C)[C@]3(C)C(=O)C[C@]12C (some centres not stated) | inactive |
| O=C(O)C=CC(=O)O.c1ccc2nc(N3CCNCC3)ccc2c1 | inactive |
| CCC(C)C1OC2(C=CC1C)CC1CC(CC=C(C)C(OC3CC(OC)C(OC4CC(OC)C(O)C(C)O4)C(C)O3)C(C)C=CC=C3COC4C(O)C(C)=CC(C(=O)O1)C34O)O2 (configuration not stated) [ABAMECTIN (avermectin B1a shown) ] | inactive |
| C[C@]12CC[C@]3(C)OC[C@](CO)(CO1)N23 | inactive |
| O=[N+]([O-])c1ccc(N(CCO)CCO)c2c1no[n+]2[O-] | active |
